ChEMBL document CHEMBL3988442, “University of Dundee, Small-Polar-MMV Screening Library” (2021)
Hit rate of the full screen: of about 48,000 compounds, about 13,000 (27%) showed an effect of 50% or more. The list shows a part of the results.

Each compound was assayed on Wolbachia pipientis (assay: Anti-Wolbachia Cell-Based Screen). Conditions: 5 µM.
Assay type: functional
Parameters: scale not given: in the data most compounds retested in dose-response had high values

Row | SMILES | Percent Effect
1 | O=C(c1ccc(Cl)s1)N1CCCn2nc(CN3CC[C@H](F)C3)cc2C1 | 0.8139%
2 | NC(=O)C1(c2cnccn2)CCCN1Cc1ccc(F)c(F)c1 (centres undefined) | 80.27%
3 | CCc1nc(N2CCN(c3ncccc3C#N)CC2)c2cnn(C)c2n1 | -1.782%
4 | CCOc1cc(=O)n2c(c1C(=O)OCc1ccc(OC)cc1)CCCC2 | 91.51%
5 | Cc1ccc(CN2CC[C@H]3[C@H]2CCN3S(=O)(=O)C2CC2)cc1.O=C(O)C(F)(F)F | -0.5114%
6 | OCCCN1CCc2[nH]nc(C(c3ccccc3)c3ccccc3)c2C1 | -10.74%
7 | Cc1ccc(N2CC[C@@H]3[C@@H](CO[C@H]3CNC(=O)c3ccco3)C2)nn1 | 1.851%
8 | CC(Cn1cccn1)NC(=O)Nc1nnc(C2CC2)s1 (centres undefined) | -3.463%
9 | Cc1oc(C)c(C(=O)Nc2ccccn2)c1C | 13.13%
10 | CC(=O)N1CCO[C@@H]2CN(C(=O)c3ccc4ccccc4c3)CC[C@@H]2C1 | 3.224%
11 | N#Cc1cccc(N2CCC(c3nccn3Cc3cscn3)CC2)n1 | 19.37%
12 | O=C(NCc1cccs1)C1CNCC12CCOCC2.O=C(O)C(F)(F)F (centres undefined) | 1.102%
13 | CC(C)(CN)NS(=O)(=O)c1cccc(F)c1F.Cl | -6.445%
14 | O[C@@H]1Cc2ccccc2[C@@H]1Nc1ncccc1F | -3.78%
15 | CC1(CCNC(=O)NCc2ccsc2)OCCO1 | -10.92%
16 | COC(=O)N1CCN(Cc2ccccc2Cl)CC1 | 0.9968%
17 | O=C1CC(NCc2cccc(O)c2)CN1CCc1cccc(Cl)c1 (centres undefined) | 126.2%
18 | COc1cccc(O)c1CN1CCCC(Nc2cccc(F)c2)C1 (centres undefined) | -13.27%
19 | CCOC1CCCN(C(=O)c2[nH]nc(C3CC3)c2Br)C1 (centres undefined) | 12.02%
20 | Cc1cc(C2CCCN(C(=O)c3cccnc3)C2)ccn1 (centres undefined) | 84.57%
21 | CN1[C@@H](c2ccccc2)[C@@H](C(=O)NCC2CCOCC2)C[C@@]1(C)C(=O)O | -0.5583%
22 | Cc1ccc2nc(CN3CCN(C4CCCCC4)C(=O)C3)cc(O)c2c1 | -5.19%
23 | O=C(O)C(F)(F)F.O=C([C@H]1C[C@@H]2CCN(c3cccc(F)c3)C[C@H]2O1)N1CCCC1 | 111.1%

Row | SMILES | Percent Effect
24 | COc1ccccc1CN1C(=O)O[C@@H]2CN(c3nc(C)cc(C)n3)C[C@@H]21 | -8.092%
25 | CCCOC1CCCN(Cc2nc(-c3ccc(F)cc3F)oc2C)C1 (centres undefined) | 11.6%
26 | CCCc1nc(C(=O)N2CCN(C(=O)OC)CC2)cs1 | -2.631%
27 | COc1ccncc1NC(=O)C1(c2ccccc2)CC1 | -4.467%
28 | CC(C)NC(=O)CN(C)C(=O)c1c(Cl)c2ccccc2n1C | 7.479%
29 | N#Cc1ccc(CN2C[C@@H]3OCC(=O)N(CC(N)=O)[C@@H]3C2)cc1 | -3.646%
30 | CC1CCCCN1C(=O)c1coc(COc2cccc3cnccc23)n1 (centres undefined) | -5.431%
31 | COc1cc(N2CCC3(CCN(Cc4cccnc4)C3=O)C2)ncn1 (centres undefined) | 116%
32 | CC(=O)NCCC(=O)NCCCOc1c(C)cccc1C | 1.2%
33 | CN1C(=O)CCN(C(=O)C2CCCCC2)c2ccccc21 | -31.28%
34 | CC(Cn1cccn1)NC(=O)NCc1cccnc1OC1CCCC1 (centres undefined) | 11.91%
35 | O=C(COc1ccc(Cl)cc1)NCc1nncn1C1CC1 | -10.37%
36 | CN(C)C(=O)N1CCC2(CCCN(CCOc3ccccc3)C2)C1.O=C(O)C(F)(F)F (centres undefined) | 102.1%
37 | CCn1cc(-c2c(C)c(C3CCOC(C)(C)C3)nc(N)c2C#N)cn1 (centres undefined) | 115.2%
38 | COc1ccsc1C(=O)Nc1cc(Br)c(=O)n(C)c1 | -2.156%
39 | CCCn1ccnc1CN1CCc2[nH]cnc2C1Cc1ccccc1 (centres undefined) | -1.947%
40 | c1ccc2nc(N3CCCC3c3nnc4n3CCCCC4)cnc2c1 (centres undefined) | 231.1%
41 | COCC(=O)N(CCC(=O)OC)CC1CCCO1 (centres undefined) | -0.04842%
42 | O=C(N1CCOCC1)N1CC[C@@](O)(c2ccccc2)[C@H]2CCCC[C@@H]21 | 4.203%
43 | CC(=O)c1ccc(-n2ccc3nc(N4CCCC4)ncc3c2=O)cc1 | -1.476%
44 | COc1ccc(Cl)cc1NCC(=O)N(Cc1ccccn1)C1CC1 | -7.935%
45 | CC(NC(=O)NCCNc1ncccn1)c1cccs1 (centres undefined) | 10.74%
46 | CCCc1cc(CNC2CCN(c3nc(C)cc(C)n3)CC2)on1 | 99.03%

Row | SMILES | Percent Effect
47 | O=C(O)C(F)(F)F.O=C([C@@H]1C[C@@H]2CCN(c3cccc(F)c3)C[C@H]2O1)N1CCCC1 | 103.2%
48 | COCCNS(=O)(=O)c1ccc(Cl)c(C(=O)N(C)Cc2sccc2C)c1 | 1.059%
49 | O=C(CCn1cncn1)NC1(c2cccc(Br)c2)CCC1 | 14.53%
50 | CC(C)(C)CN(CCO)C(=O)Nc1cccc(N2CCNC2=O)c1 | 0.4334%
51 | CCc1noc(CC)c1CNC(=O)Nc1cccc(C(=O)N(C)C)c1 | 14.38%
52 | Cc1noc(-c2ccc(N3CCCC(C(=O)c4nccn4C)C3)nc2)n1 (centres undefined) | 20.25%
53 | O=C(NCC1COC2(CCOCC2)O1)c1csc(-c2cccc(Cl)c2)n1 (centres undefined) | 108.1%
54 | CC(=O)N1CCC(c2nccnc2Oc2ccccc2)CC1 | -11.76%
55 | CC(C)C[C@H](NC(=O)c1cc(-c2cccn2C)n[nH]1)C(N)=O | 6.399%
56 | CC(C)c1noc(CN2CCC(C3CCCCCN3S(C)(=O)=O)CC2)n1.Cl (centres undefined) | 5.236%
57 | CCS(=O)(=O)N1CCC(c2nnc(C(F)(F)F)o2)CC1 | -1.552%
58 | COc1ccc(-c2n[nH]c(C)c2CC(=O)N2CCOCC2)cc1 | 82.2%
59 | O=C(CCn1cncn1)N1CCCC(CO)(CCCc2ccccc2)C1 (centres undefined) | 16.2%
60 | C1CCN(CCOC2CCNC2)CC1.Cl.Cl (centres undefined) | -5.434%
61 | Cc1nn(-c2ccccc2)cc1C(=O)N1CCCC1c1cnn(C)c1 (centres undefined) | 105.2%
62 | CCNC(=O)CN(CC)C(=O)c1csc(Cc2ccccc2F)n1 | 97.94%
63 | COCCn1ccnc1C1CCN(c2cccc(C(=O)O)n2)CC1 | -10.3%
64 | CN(C(=O)Nc1ccncc1)C1CCN(c2ccc(Cl)cc2)CC1 | 99.54%
65 | COCc1nc(C2CC2)nn1-c1ccccc1Cl | -16.97%
66 | Cc1nc(CN2CCCC(N(C)Cc3cnc(C)s3)C2)no1 (centres undefined) | 2.952%
67 | COC(=O)c1cc(OCC2CCC2)cc(C(=O)N[C@H]2CC[C@H](O)CC2)c1 | -10.19%
68 | CN1CCN([C@@H]2CCN(CC3CCOC3)[C@H]2Cc2cnn(C)c2)CC1.O=C(O)C(F)(F)F.O=C(O)C(F)(F)F.O=C(O)C(F)(F)F (some centres undefined) | -10.32%
69 | CCCS(=O)(=O)N1CCC2(CC(=O)N(c3cnn(C)c3)C2)C1 (centres undefined) | 9.344%
